Measured values reported in the supplement of paper PMC9262897, “Low-cost anti-mycobacterial drug discovery using engineered E. coli” (Nature Communications, 2022).
Where a name gives a salt, the structure may show the parent alone. ± gives the standard deviation of the averaged measurements.

Test system: E. coli TESEC Mtb Alr
Assay: growth (OD600 after 10 h); higher = more growth (less inhibition)
Details: compound 0.1 mM
Method: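 TESEC Mtb Alr E. coli, or the Alr+ wild-type control, in 384-well plates with Prestwick library compounds at 0.1 mM and 1% DMSO, across arabinose induction levels of 1E3 to 1E7 nM. Growth is read as OD600 after 10 h at 37 °C in triplicate biological replicates.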

[1] = arabinose 1000 nM, raw OD600 reference: median of DMSO wells 0.294, cell-free background 0.041
[2] = arabinose 10000 nM, raw OD600 reference: median of DMSO wells 0.264, cell-free background 0.041
[3] = arabinose 100000 nM, raw OD600 reference: median of DMSO wells 0.201, cell-free background 0.041
[4] = arabinose 1000000 nM, raw OD600 reference: median of DMSO wells 0.193, cell-free background 0.041
[5] = arabinose 10000000 nM, raw OD600 reference: median of DMSO wells 0.146, cell-free background 0.041

SMILES | growth [1] | growth [2] | growth [3] | growth [4] | growth [5]
CC(C)(C)NC[C@H](O)COc1ccccc1C1CCCC1 [Penbutolol sulfate] | 0.225 ± 0.0034 | 0.321 ± 0.0081 | 0.162 ± 0.011 | 0.128 ± 0.0083 | 0.142 ± 0.013
CC[C@]12CCCN3CCc4c(n(c5ccccc45)[C@@](O)(C(=O)OC)C1)[C@@H]32 [Vincamine] | 0.276 ± 0.0046 | 0.258 ± 0.0043 | 0.193 ± 0.023 | 0.173 ± 0.0043 | 0.138 ± 0.0023
Nc1nc(NC2CC2)c2ncn([C@H]3C=C[C@@H](CO)C3)c2n1 [Abacavir Sulfate] | 0.295 ± 0.024 | 0.253 ± 0.0039 | 0.182 ± 0.012 | 0.18 ± 0.0053 | 0.133 ± 0.0075
Cc1cc(C(C)(C)C)c(O)c(C)c1CC1=NCCN1 [Oxymetazoline hydrochloride] | 0.302 ± 0.0066 | 0.263 ± 0.014 | 0.196 ± 0.011 | 0.17 ± 0.011 | 0.165 ± 0.011
CCOC(=O)/C=C(C)/C=C/C=C(C)/C=C/c1c(C)cc(OC)c(C)c1C [Etretinate] | 0.308 ± 0.015 | 0.257 ± 0.011 | 0.211 ± 0.0087 | 0.161 ± 0.0097 | 0.151 ± 0.0019
CCN1CCN(C(=O)N[C@@H](C(=O)N[C@@H]2C(=O)N3[C@@H]2SC(C)(C)[C@@H]3C(=O)O)c2ccccc2)C(=O)C1=O [Piperacillin sodium salt] | 0.295 ± 0.014 | 0.268 ± 0.0055 | 0.204 ± 0.0097 | 0.201 ± 0.0086 | 0.133 ± 0.0047
CC(=O)OCC(=O)[C@@]12OC(C)(C)O[C@@H]1C[C@H]1[C@@H]3C[C@H](F)C4=CC(=O)C=C[C@]4(C)[C@@]3(F)[C@@H](O)C[C@@]12C [Fluocinonide] | 0.279 ± 0.012 | 0.275 ± 0.01 | 0.195 ± 0.015 | 0.213 ± 0.041 | 0.163 ± 0.037
N#CC(c1ccc(Cl)cc1)c1c(Cl)cc(-n2ncc(=O)[nH]c2=O)cc1Cl (stereo not given) [Diclazuril] | 0.0423 ± 0.004 | 0.0402 ± 0.0002 | 0.0425 ± 0.0014 | 0.0405 ± 0.00045 | 0.0479 ± 0.0017
